Assay outcomes deposited in PubChem BioAssay by several laboratories.
EWS-Fli inh – blocks EWS/Fli oncoprotein-driven transcription | AID 651661 | inhibition, % at 12.6 µM | A673 NR0B1-luciferase reporter, viability-normalised | 350,000 tested, 0.67% active;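 active = mean inhibition of at least 50% after viability correction, with every replicate also passing that limit; inconclusive = mean reaches 50% but only one of two replicates passes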;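 also: firefly luciferase signal divided by Alamar Blue viability fluorescence both relative to DMSO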
PAX8 reporter – inhibitors of PAX8 transcriptional activity in RMG-I cells; RMG-I TPO-luciferase reporter, SteadyGlo, 24 h; inhibition, % at 12.6 µM; 360,000 tested, 1.2% active; AID 652154;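 active = mean replicate inhibition at least 60% with every replicate also reaching 60%; inconclusive = only one of the two criteria is met; inactive = mean below 60% and not all replicates reaching 60%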;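 also: luciferase light reporting Pax8 driven TPO promoter activity; plate controls were median of neutral control wells for no effect and mitoxantrone controls for full effect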
CFTR F508del cor – CFTR F508del correction in bronchial cells; CFBE cells, YFP halide quenching; stimulated with forskolin plus potentiator P3; % fluorescence drop versus neutral controls; activity (quench increase), % at 7.58 µM; 350,000 tested, 0.36% active; AID 720511;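 active = mean added fluorescence quench of at least 8% versus neutral control, with both replicates also reaching 8%; inconclusive = only one of the mean or replicate conditions met; inactive = mean below 8% and not both replicates reaching 8%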;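 also: cells transiently co-express mutant CFTR-F508del with the halide-sensitive YFP; corrector assay measuring rescue of mutant channel to the surface after 24 h compound exposure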
HIV Env fusion – inhibitors of HIV Env-mediated cell fusion. HeLa-JRFL Env/CEM21 cell fusion, luciferase. inhibition, % at 12.3 µM. 360,000 tested, 1.1% active. AID 651610;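 active = mean replicate inhibition score of at least 50 and every replicate individually at or above 50; inconclusive = only one of the two criteria met; inactive = mean below 50 and not all replicates reaching 50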;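 also: 0% = plate neutral controls and 100% = maraviroc near 300 nM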
GAA850 FXN act – activators of GAA850 frataxin (FXN) promoter; HEK293 lucGAA850 FXN promoter luciferase reporter, 24 h; percent of 10 µM SAHA response; activation, % at 6 µM; 360,000 tested, 0.56% active;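 active = activation above the average of all compounds screened plus 3 SD, cutoff fixed separately per campaign, cut at about 7.5% in these data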;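 also: 0% = DMSO wells and 100% = 10 µM SAHA wells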
GAA30 counter – activates GAA30 frataxin promoter, counter-screen for GAA850 activators | shares compounds with GAA850 FXN act | HEK293 lucGAA30 FXN promoter luciferase, 24 h; DMSO = 0%, 5 µM ipriflavone = 100% | activation, % at 6 µM | 1,900 tested, 66% active | AID 588350;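 active = mean activation above the mean of solvent-only control wells plus 3 SD, cut at about 22% in these data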;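 also: counterscreen of GAA850 promoter hits where activity marks nonselective or luminescence artifacts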
FXN GAA850 conf – confirmation of GAA850 frataxin (FXN) promoter activators; shares compounds with GAA850 FXN act; 1,900 tested, 86% active; HEK293 lucGAA850 FXN promoter luciferase reporter, 24 h; 100% = activation by SAHA; activation, % at 6 µM; AID 588351;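 active = mean activation above a set limit taken from the primary screen, cut at about 8% in these data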;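 also: 0% = DMSO wells and 100% = 10 µM SAHA wells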
* hit, by the source's call; [ ] = remark or other dose. The list is not random: actives were taken first. Their share in the collection is about 2.5%.

How did Cc1cc(C)cc(-n2c(SC(C)C(=O)NCc3ccc4c(c3)OCO4)nc3ccccc3c2=O)c1 (centres undefined) do in these assays?
EWS-Fli inh: 10.1; PAX8 reporter: 3.0; HIV Env fusion: 64.2*; GAA850 FXN act: 8.7*; GAA30 counter: 23.9*; FXN GAA850 conf: 8.2*

How did Cc1noc(C)c1NC(=O)Nc1ccc2c(c1)CC(=O)N([C@H](C)CO)C[C@H](C)[C@H](CN(C)Cc1ccccc1)O2 do in these assays?
EWS-Fli inh: 2.8; PAX8 reporter: -30.3; CFTR F508del cor: -3.5; HIV Env fusion: -22.0[16.7 µM]

Results for COc1cc(/C=N/Nc2ccnc(=O)[nH]2)ccc1O ?
EWS-Fli inh: 12.3; PAX8 reporter: -14.6; CFTR F508del cor: 5.1; HIV Env fusion: -1.8; GAA850 FXN act: 7.7*; GAA30 counter: 30.9*; FXN GAA850 conf: 7.2

How did Cc1csc(NC(=O)CSc2ccccc2F)n1 do in these assays?
EWS-Fli inh: -6.6; PAX8 reporter: -59.6; CFTR F508del cor: -1.7; HIV Env fusion: 6.8; GAA850 FXN act: 12.0*; GAA30 counter: 78.4*; FXN GAA850 conf: 25.2*

How did O=C(Nc1ccccc1)N1CCCCN2[C@H](CO)[C@@H](c3ccc(C4=CCCCC4)cc3)[C@H]2C1 do in these assays?
EWS-Fli inh: 3.4; PAX8 reporter: 16.4; CFTR F508del cor: 0.9

What do the screens show for `NC[C@H]1O[C@@H](n2ccc(N)nc2=O)[C@H](O)[C@@H]1O`?
EWS-Fli inh: 8.3; PAX8 reporter: 6.8; CFTR F508del cor: -3.8; HIV Env fusion: 30.6

How did Cc1ccc(NCC(=O)N/N=C\C(Br)=C\c2ccccc2)cc1 do in these assays?
EWS-Fli inh: 1.8; CFTR F508del cor: -2.9; GAA850 FXN act: 13.3*; GAA30 counter: 15.0; FXN GAA850 conf: 10.7*

Results for O=C(C[C@H]1C[C@H]2c3cc(NC(=O)Cc4ccncc4)ccc3O[C@H]2[C@H](CO)O1)NCc1cccnc1 ?
EWS-Fli inh: -5.9; PAX8 reporter: -12.2; CFTR F508del cor: -0.8; HIV Env fusion: 18.1[16.7 µM]

What do the screens show for `CC(C)NC(=O)Nc1ccc2c(c1)C(=O)N([C@H](C)CO)C[C@@H](C)[C@H](CN(C)Cc1ccncc1)O2`?
EWS-Fli inh: -8.1; PAX8 reporter: -9.2; CFTR F508del cor: 1.6

What do the screens show for `Nc1c(Cl)ncnc1N/N=C/c1ccc(O)cc1`?
EWS-Fli inh: -3.9; PAX8 reporter: -36.5; CFTR F508del cor: 2.9; HIV Env fusion: -21.5; GAA850 FXN act: 7.8*; GAA30 counter: 52.3*; FXN GAA850 conf: 13.9*

What do the screens show for `CCOC(=O)c1c(CSc2ccsc2)n(C)c2cc(Br)c(O)c(CN(C)C)c12`?
EWS-Fli inh: 6.6; PAX8 reporter: 22.6; CFTR F508del cor: 4.7; HIV Env fusion: 87.3*; GAA850 FXN act: 7.8*; GAA30 counter: -5.3; FXN GAA850 conf: 4.7

How did COc1cccc(C(=O)Nc2nc3ccccc3s2)c1 do in these assays?
EWS-Fli inh: -57.9; PAX8 reporter: -120.0; CFTR F508del cor: -1.5; HIV Env fusion: -152.7; GAA850 FXN act: 3.3

Results for O=C(O)Cn1c2ccccc2c2nc3ccccc3nc21 ?
GAA850 FXN act: 10.2*; GAA30 counter: 104.5*; FXN GAA850 conf: 33.0*

What do the screens show for `CCC(=O)N(C)C[C@@H]1Oc2cc(-c3ccc(OC)cc3)ccc2S(=O)(=O)N([C@H](C)CO)C[C@H]1C`?
EWS-Fli inh: 5.4; PAX8 reporter: 8.4; CFTR F508del cor: -2.8; HIV Env fusion: 6.5[16.7 µM]

What do the screens show for `Cc1ccc(-c2cnc3cc(C)nn3c2)cc1`?
EWS-Fli inh: 48.2; PAX8 reporter: -25.1; CFTR F508del cor: -2.2; HIV Env fusion: -34.3; GAA850 FXN act: 0.5

How did O=C(NC1Cc2ccccc2C1)[C@@H]1[C@@H](CO)[C@@H]2Cn3c(cccc3=O)[C@H]1N2C(=O)CC1CC1 do in these assays?
EWS-Fli inh: -6.6; PAX8 reporter: -7.2; HIV Env fusion: 0.1[16.7 µM]

Results for O=C(C[C@H]1CC[C@H](NC(=O)c2ccncc2)[C@H](CO)O1)NCCc1ccncc1 ?
EWS-Fli inh: -0.6; PAX8 reporter: -10.3; CFTR F508del cor: -1.9; HIV Env fusion: 10.9[16.7 µM]

Results for CCOc1ccc2nc(SCC(=O)c3cccs3)sc2c1 ?
PAX8 reporter: -267; HIV Env fusion: -300; GAA850 FXN act: 8.6*; GAA30 counter: 102*; FXN GAA850 conf: 29*

Results for COc1ccc(C(=O)Nc2ccc(N3CCOCC3)cc2)cc1S(=O)(=O)N1CCOCC1 ?
EWS-Fli inh: -6.7; PAX8 reporter: -4.7; CFTR F508del cor: 2.2; HIV Env fusion: -11.1; GAA850 FXN act: -1.3

How did O=c1c2ccccc2nc(SCc2nc3ccccc3s2)n1CCCO do in these assays?
PAX8 reporter: -12.9; GAA850 FXN act: 14.2*; GAA30 counter: 102.3*; FXN GAA850 conf: 43.4*

How did COc1cccc(NC(=O)N2CC3(C2)[C@@H](c2ccccc2)[C@@H](CO)N3C(=O)C2CCCC2)c1 do in these assays?
EWS-Fli inh: -6.3; CFTR F508del cor: -1.5

What do the screens show for `Cc1cnc(NC(=O)Nc2ccc(Cl)cc2)s1`?
EWS-Fli inh: 46.1; PAX8 reporter: -109.0; CFTR F508del cor: 0.0; HIV Env fusion: -43.1; GAA850 FXN act: 8.2*; GAA30 counter: 73.6*; FXN GAA850 conf: 45.5*

What do the screens show for `CCc1cccc(C)c1NC(=O)CN1C(=O)c2ccccc2S1(=O)=O`?
EWS-Fli inh: 4.0; PAX8 reporter: 1.6; CFTR F508del cor: 1.0; HIV Env fusion: -4.0; GAA850 FXN act: 17.5*; GAA30 counter: 12.2; FXN GAA850 conf: 6.6

How did C[C@H](CO)N1C[C@H](C)[C@H](CN(C)Cc2ccc(Oc3ccccc3)cc2)Oc2ccc(NC(=O)NC3CCCCC3)cc2CC1=O do in these assays?
EWS-Fli inh: 22.7; PAX8 reporter: -4.3; CFTR F508del cor: -2.9; HIV Env fusion: -16.7[16.7 µM]

What do the screens show for `Cc1cccc(CCNC(=O)c2cccc(NC3=NC4CS(=O)(=O)CC4S3)c2)c1` (centres undefined)?
EWS-Fli inh: -1.7; PAX8 reporter: -2.3; CFTR F508del cor: -6.1; HIV Env fusion: 21.6; GAA850 FXN act: 16.4*; GAA30 counter: 12.4; FXN GAA850 conf: 6.7

What do the screens show for `COc1ccc(/C=C2\SC(N3CCCCC3)=NC2=O)cc1OC`?
EWS-Fli inh: -21.6; PAX8 reporter: -5.1; CFTR F508del cor: 1.1; HIV Env fusion: -10.1; GAA850 FXN act: 9.5*; GAA30 counter: 29.3*; FXN GAA850 conf: 20.8*

How did Cc1cc(NC(=O)c2coc(=O)c(Br)c2)ccc1C(C)C do in these assays?
EWS-Fli inh: -10.2; PAX8 reporter: -64.2; CFTR F508del cor: inconclusive; HIV Env fusion: -20.7; GAA850 FXN act: 8.4*; GAA30 counter: 89.0*; FXN GAA850 conf: 49.9*

How did NC(CCc1ccccc1)c1csc(NC(=O)Nc2ccccc2Oc2ccccc2)n1 (centres undefined) do in these assays?
EWS-Fli inh: 30.7; PAX8 reporter: 16.4; CFTR F508del cor: 4.1; HIV Env fusion: 89.8*; GAA850 FXN act: 10.6*; GAA30 counter: 8.6; FXN GAA850 conf: 15.9*

How did Cc1cccc2nc(COc3ccc4ccccc4c3Br)cn12 do in these assays?
EWS-Fli inh: -47.9; PAX8 reporter: -139.5; CFTR F508del cor: 1.3; HIV Env fusion: -94.0; GAA850 FXN act: 11.9*; GAA30 counter: 133.6*; FXN GAA850 conf: 48.0*
